Compound activity as filed in PubChem.
In the library only some 8.7% were active in any assay of this set; here they are far more common.
ALOX12 inh: inhibitors of human 12S-lipoxygenase ALOX12. AID 1671190. Potency, µM (series often up to 108 µM), for the others: at the top dose activity change, negative = inhibition, actives largely listed as inhibitors. purified 12hLO, xylenol orange hydroperoxide absorbance. hit rate 1.1% among 580,000; further: on the % scale 0 is the no-effect control and ±100 the full control effect
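Purified human 12hLO at 150 nM in 25 mM Hepes, 0.01% Triton X-100, pH 7.0, preincubated 15 min at room temperature with compound. Reaction started with 40 uM arachidonic acid, 30 min at room temperature. Hydroperoxide measured by Fe-xylenol orange, 573/405 nm absorbance ratio.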
HP1b binding inh: HP1-beta chromodomain-methylated histone interaction inhibition. P83916. AlphaScreen HP1-beta / biotin-H3K9me3 peptide binding. hit rate 0.56% among 390,000. Potency, µM (series often up to 114 µM), without a hit: at the top dose activity change, negative = inhibition, usual class: inhibitors; further: nearly all actives have a fitted effect of over 70% in size
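HP1-beta protein (50 nM final) preincubated 30 min at room temperature with biotinylated H3(1-18)K9me3 peptide (50 nM) in PBS pH 7.4, 0.01% Tween-20, then compound added for 30 min. AlphaScreen streptavidin donor/nickel chelate acceptor beads (10 ug/mL final), 30 min dark, luminescence read.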
Sfp PPTase inh: Sfp phosphopantetheinyl transferase inhibition | Biochemical Sfp PPTase activity, qHTS | AID 1490 | Q9F4F7 | hit rate 3.5% among 310,000 | Potency, µM, inactives show largest response in the series, negative = inhibition, actives largely listed as inhibitors;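 further: the enzyme is Sfp with the accession as filed and its product quenches rhodamine fluorescence; 0% = enzyme reaction without inhibitor and -100% = no enzyme wells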
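Reaction rates are the 30-min fluorescence difference (ex 525, em 598 nm) in wells containing 15 nM Sfp, 5 uM rhodamine-CoA and 12.5 uM BHQ-2-YbbR at pH 7.6 with 10 mM MgCl2.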
JMJD2A Tudor inh: blocks the human JMJD2A Tudor domain; O75164; AlphaScreen JMJD2A-Tudor / H3K4me3 peptide binding; Potency, µM (titrated, usually from 114 µM), for inactives: top-dose activity change, negative = inhibition, most hits filed as inhibitors; hit rate 4.4% among 390,000; AID 504339; further: on the % scale 0 is the no-effect control and ±100 the full control effect; nearly all actives have a fitted effect of over 50% in size
BAZ2B block: BAZ2B (human) inhibition; hit rate 4.4% among 360,000; Potency, µM (highest dose often 114 µM), inactives show top-dose activity change, negative = inhibition, actives largely listed as inhibitors; AlphaScreen BAZ2B-H3K14Ac peptide displacement; AID 504333; further: on the % scale 0 is the no-effect control and ±100 the full control effect; nearly all actives have a fitted effect of over 60% in size
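Complex of BAZ2B and biotin-H3K14Ac (50 nM apiece) forms over 30 min at RT, then faces library compounds up to 110 uM for another 30 min; AlphaScreen beads added, 20 min dark incubation, luminescence read.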
G9a inh: inhibitors of human histone lysine methyltransferase G9a; hit rate 8.8% among 350,000; Q96KQ7; G9a H3K9 monomethylation, AlphaScreen, 2 h; Potency, µM (top dose mostly 102 µM), inactives show top-dose activity, negative = inhibition, hits mostly inhibitors; further: on the % scale 0 is the no-effect control and ±100 the full control effect; nearly all actives have a fitted effect of over 75% in size
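Using a bead-based AlphaScreen, monomethylated H3K9 product from 2 h room-temperature reactions (G9a 20 nM, peptide 500 nM, SAM 20 uM) was detected with 0.5 ug/mL rabbit anti-H3K9me1 antibody.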
The depositor's hits bear a star; ? = inconclusive; . = no result shown; ! = not confirmed by another sample; [ ] = remark or other dose. The call rests on the fitted dose curve; in most records, active means well fitted curve in the direction sought with a large enough effect; inconclusive means small, poorly fitted or top-dose-only effect, or another doubt; inactive means no such curve, though single readings can be large; an effect the other way counts as inactive or inconclusive. Potency means the concentration at half of the fitted maximal effect.

SMILES | ALOX12 inh | HP1b binding inh | Sfp PPTase inh | JMJD2A Tudor inh | BAZ2B block | G9a inh
COc1ccc(NC(=O)C(CCSC)N2C(=O)c3ccccc3C2=O)cc1 (centres undefined) | -4% | -12% | 50µM* | -14% | 17% | ?
c1csc(CNc2nc(-c3ccoc3)nc3ccccc23)c1 | 10µM* | . | ? | . | . | ?
Cc1nn(C)c(Cl)c1S(=O)(=O)N[C@@H](c1ccccc1)[C@]1(C)C[C@H]1[C@@H](C)C(=O)Nc1ccc2ccccc2c1 | -12% | 24% | 8% | -18% | -25% | 50µM*
Nc1nc2c([nH]c(=S)n2C2OC(CO)C(O)C2O)c(=O)[nH]1 (centres undefined) | . | . | 45µM* | . | . | .
CN(C)CCCN1c2ccccc2Sc2ccccc21 | ? | 24% | -16% | -14% | ? | 45µM*!
c1ccc(-c2csc(N3CCOCC3)n2)cc1 | 0% | -5% | -9% | -32% | -37% | 29%[12.7 µM]
COc1cccc(C(=O)Nc2cccc(NC(=O)c3ccccc3Cl)c2)c1 | 8% | -6% | 8% | -19% | -7% | -5%
Cn1ncc2c(C(=O)N3CCCC3)cc(-c3ccc(Cl)nc3)nc21 | 1%[12.5 µM] | . | . | . | . | .
OC(COc1cccc2ccccc12)CN1CCN(c2ccccc2Cl)CC1 (centres undefined) | 11% | 13% | ? | -34% | -20% | -15%
CCCCNc1c(-c2cccc(-c3cc(C(C)=O)cs3)c2)nc2cc(C)ccn12 | -8% | -8% | . | ? | 28µM* | 5%[2.33 µM]
CCCCCSc1nc2c(c(=O)[nH]c(=O)n2C)n1CCC | -5% | . | . | . | . | .
COCC1CN(C(=O)Cc2c[nH]c3ccccc23)CC12CCOCC2 (centres undefined) | 13% | . | . | . | . | .
CC1(C)CC(=O)C(CC(=O)NC(=O)NCc2ccccc2)=C(O)C1 | 0% | 32% | -20% | -11% | 4% | 21%[59 µM]
CC(=O)C1=C(O)C(=O)N(c2ccc(Br)cn2)C1c1ccccc1[N+](=O)[O-] (centres undefined) | ? | 41% | -27% | -22% | -30% | 40µM*
O=c1c(-c2ccc(Cl)cc2)nc2cnc(N3CCNCC3)nc2n1CCc1ccccc1 | ? | . | 45µM* | . | . | -3%[0.501 µM]
O=C(/C=C/N1CCOCC1)c1cc2ccccc2o1 | 6% | 28% | -6% | -18% | 2% | 10µM*
COc1cc(NS(=O)(=O)c2ccc(NC(=O)c3cccs3)cc2)nc(OC)n1 | -42% | -3% | 6% | -19% | -15% | -14%
COc1ccc2[nH]c(=O)cc(C(=O)O)c2c1 | 2% | -7% | 9% | ? | 50µM* | 35µM*
CCOC(=O)N1CCN(C(=O)c2ccc3c(=O)n(-c4ccccc4F)c(=S)[nH]c3c2)CC1 | -3% | 77% | -9% | -12% | -15% | 50µM*
Cc1ccc2c(c1)c1c(n2CC(O)Cn2ccnc2C)C(=O)CCC1 (centres undefined) | 390% | 10% | 22% | -24% | -8% | -7%[59 µM]
O=C1NC(=Nc2ccccc2)S/C1=C\c1cccs1 | 49% | 2% | 0% | ? | -34% | -27%
COc1ccc(OCCNc2cc(N3CCOCC3)ccc2[N+](=O)[O-])cc1 | 0% | -21% | 6% | 79µM* | ? | ?
O=[N+]([O-])c1ccc(/C=N/c2nc3c(s2)CCCC3)cc1 | -27% | . | . | . | . | .
COc1ccc(C(=O)N[C@H]2CC[C@]3(C)CCC([C@H](C)C(=O)N(C)Cc4cccnc4)[C@H](O)[C@H]3[C@@H]2C)cc1 (some centres undefined) | 95% | . | . | . | . | .
C/C(=N\NS(=O)(=O)c1ccc(C)c([N+](=O)[O-])c1)c1ccc2c(c1)OCO2 | -3% | 26% | -14% | -20% | -27% | 45µM*
COC(=O)c1c(C)n(-c2ccc(OC)cc2)c2ccc(O)cc12 | ? | -12% | 45µM* | ? | ? | ?
Cc1ccc(N2CCN(c3ncncc3-c3nc(-c4ccccc4)no3)CC2)cc1 | 50% | . | . | . | . | .
Cc1ccc2[nH]c3c(c2c1)CN(C(=O)CN1CCN(C(=O)c2ccco2)CC1)CC3 | ? | . | 7% | . | -19% | ?
Cc1cc2nc3n(c(=O)c2n1CC(=O)Nc1cccc(Cl)c1)CCCCC3 | -27% | . | . | . | . | .
